CRE-bla Fsk – Cell signaling CRE-BLA (Fsk stim). CHO CRE-bla reporter (cAMP response element driving beta-lactamase), forskolin EC10, beta-lactamase ratio. Potency, µM (doses to about 38.2 µM), without a hit: top-dose activity change, negative = inhibition, actives largely listed as activators. actives 2.5% (n = 71,000); active = well fitted activation curve with a large enough effect in the signal ratio, with a control signal flat, not every such curve was filed as active; inconclusive = small, poorly fitted or top-dose-only effect, or effect the other way, or a change in a side signal; the % refers to the signal ratio; also: potency is read from the fitted curve at half-maximal effect; % of control where 0% means no effect
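Reporter-gene assay: CHO cells with beta-lactamase behind cAMP responsive elements, co-treated with compound and EC10 NKH 477 for 3 hours at 37 degrees Celsius. Activity came from the 460/530 nm CCF4 emission ratio.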
HADH2 inh – qHTS Assay for Inhibitors of HADH2 (Hydroxyacyl-Coenzyme A Dehydrogenase, Type II) | Potency, µM (titrated, usually from 57.1 µM), without a hit: at the top dose activity change, negative = inhibition, actives largely listed as inhibitors | actives 3.4% (n = 73,000) | recombinant HADH2, NADH fluorescence, beta-hydroxybutyryl-CoA | 3-hydroxyacyl-CoA dehydrogenase type-2 (Homo sapiens), Q99714; also: potency is read from the fitted curve at half-maximal effect; % is scaled to controls: 0 for no effect and ±100 for the full control effect; nearly all actives have a fitted effect of over 60% in size
Target sequence (Q99714 whole entry, looked up, one chain of several): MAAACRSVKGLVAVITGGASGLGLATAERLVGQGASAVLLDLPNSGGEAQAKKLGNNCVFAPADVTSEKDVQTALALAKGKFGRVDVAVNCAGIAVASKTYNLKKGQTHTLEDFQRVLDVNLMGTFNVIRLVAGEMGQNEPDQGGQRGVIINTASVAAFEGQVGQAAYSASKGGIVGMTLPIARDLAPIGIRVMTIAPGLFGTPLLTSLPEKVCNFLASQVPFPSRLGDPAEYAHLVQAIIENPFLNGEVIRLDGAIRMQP
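His-tagged recombinant enzyme from E. coli, 20 nM, preincubated 15 min RT with compound; reaction started with 1 mM NAD+ and 90 uM beta-hydroxybutyryl-CoA in 100 mM Tris-HCl pH 9.0. NADH fluorescence (ex 360/em 450) read over 4 min; last-minus-first difference.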
AID923 – qHTS Assay for Allosteric/Competitive Inhibitors of Caspase-1: Spectroscopic Profiling in AFC Spectral Region; compound fluorescence, AFC spectral region (405/520 nm); AID 923, 2007; actives 1.1% (n = 75,000); Potency, µM (titrated, usually from 57.5 µM), inactives show at the top dose fluorescence increase, hits mostly activators; also: potency is read from the fitted curve at half-maximal effect; 0% is about no effect
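Compound autofluorescence profiled at 405 nm ex/520 nm em during kinetic caspase 1 run (50 nM enzyme, 5 uM Ac-WEHD-AFC, HEPES pH 7.5, 10 mM DTT). Titration up to 57 uM; baseline from regression intercept, normalized to AFC standard curve.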
A350 autofl – qHTS Assay for Spectroscopic Profiling in A350 Spectral Region; Compound autofluorescence, 340/450 nm, Alexa 350 dye-equivalents; active compounds read high; actives 11% (n = 59,000); max dye-equivalent concentration, M; AID 590, 2007; in the data active = max dye-equivalent concentration above about 10 nM; inconclusive = mostly about 1.1 nM to 9.6 nM
HSD17B inh – qHTS Assay for Inhibitors of HSD17B4, hydroxysteroid (17-beta) dehydrogenase 4. Potency, µM (titrated, usually from 57.1 µM), for the others: top-dose activity change, negative = inhibition, hits mostly inhibitors. recombinant HSD17B10, NADH fluorescence kinetic. actives 7.6% (n = 75,000). AID 893, 2007. 3-hydroxyacyl-CoA dehydrogenase type-2 (Homo sapiens), Q99714;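 also: the protocol describes HADH2 (HSD17B10) and not the HSD17B4 of the title; potency is read from the fitted curve at half-maximal effect; % is scaled to controls: 0 for no effect and ±100 for the full control effect; nearly all actives have a fitted effect of over 70% in size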
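His-tagged E. coli-expressed HADH2 at 20 nM in 100 mM Tris-HCl pH 9.0 with 0.01 % Tween-20, preincubated 15 min with compound at room temperature. Reaction with 1 mM NAD+ and 90 uM beta-hydroxybutyryl coenzyme A; NADH fluorescence (360/450 nm) read kinetically over 4 min, last minus first point.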
4MU fluor – qHTS Assay for Spectroscopic Profiling in 4-MU Spectral Region. max dye-equivalent concentration, M. compound autofluorescence, 340/450 nm, 4-MU equivalents; active compounds read high. actives 11% (n = 59,000); in the data active = max dye-equivalent concentration above about 10 nM; inconclusive = mostly about 1.1 nM to 9.6 nM
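Compounds in 100 mM Tris, pH 8.0, incubated 15 min at room temperature, then fluorescence read at 340 nm excitation/450 nm emission. Signal converted to 4-MU dye-equivalent concentration using an on-plate six-point 4-MU standard curve.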
Active calls of the source: *; i = inactive; u = inconclusive; x = no result shown; [ ] = dose if it differs, or a comment. A selection: hits, their analogues and other compounds. The true share with any hit is near 14%. Unless noted, calls follow the shape of the dose curve; as a rule, active = well fitted curve in the direction sought with a large enough effect; inconclusive = small, poorly fitted or top-dose-only effect, or another doubt; inactive = no such curve, though single readings can be large; an effect the other way counts as inactive or inconclusive.

SMILES	CRE-bla Fsk	HADH2 inh	AID923	A350 autofl	HSD17B inh	4MU fluor
CCOC(=O)c1c(NC(=O)c2ccc(Br)o2)sc(C)c1CC	u	31.6µM*	13.7%	x	31.6µM*	x
COC(=O)c1c(NC(=O)c2c(C)noc2C)sc2c1CCCCCC2	-0.5%	u	-1.2%	1.63e-07M*	1.1%	1.56e-07M*
N[C@@](C(=O)O)(c1ccc(P(=O)(O)O)cc1)C1CC1	-5.8%	2.2%	-1.6%	x	-1.5%	x
CCOC(=O)c1oc2nc3c(cc2c1N)COC(C)(C)C3	u	-16.6%	2.5%	6.47e-07M*	31.6µM*	4.84e-07M*
COc1ccc(-c2csc(NCc3ccco3)n2)cc1C	1.6%	20µM*	1.7%	x	-21.2%	x
COc1cc(OC)c(C2CC(=O)N3CN(c4ccccc4C)CSC3=C2C#N)cc1OC (configuration not stated)	13.8%	u	3.3%	u	25.1µM*	i
CCOC(=O)C1=C(C)Nc2ncnn2C1c1cc(OC)ccc1OC (configuration not stated)	u	10.0%[11.4 µM]	3.0%	x	0.8%	x
Cc1ccc(-c2nc3s/c(=C\c4ccco4)c(=O)n3n2)cc1	-11.1%	u	0.2%	i	u	i
Cc1ccc(-n2ncc3c(NCc4ccccn4)ncnc32)c(C)c1	-16.5%	-2.3%	-0.3%	1.19e-08M*	-29.0%	u
CCOC(=O)N1CCN(S(=O)(=O)c2ccc(C(=O)Nc3sc4c(c3C#N)CCC4)cc2)CC1	-0.7%	-27.4%	0.5%	5.79e-08M*	0.6%	6.29e-08M*
CCC(=O)c1cc2c(cc1NC(=O)C(C)C)OCCO2	u	9.5%	0.8%	3.25e-08M*	u	2.47e-08M*
CCc1ccccc1N1CSC2=C(C#N)C(c3ccccc3F)CC(=O)N2C1 (configuration not stated)	-14.4%	u	8.0%	x	6.31µM*	x
CC1(C)CC[C@]2(C(=O)O)CC[C@]3(C)C(=CC[C@@H]4[C@@]5(C)CC[C@H](O)C(C)(C)[C@@H]5CC[C@@]43C)[C@@H]2C1	u	19.3%	x	i	x	i
CCCCCCCCN[C@@H](C)[C@H](O)c1ccc(SC(C)C)cc1	-21.7%[17.1 µM]	4.6%[25.6 µM]	2.4%[25.7 µM]	u	-12.6%[25.6 µM]	u
COc1ccc(OC)c(-c2nnc(-c3ccc(C)o3)o2)c1	u	12.6µM*	0.2%	2.29e-07M*	25.1µM*	2.42e-07M*
C=Cc1ccccc1Cl	-5.4%	-5.1%	2.5%	x	-2.0%	x
COCC(=O)N(Cc1cc2ccc(C)cc2[nH]c1=O)c1ccc(OC)cc1	-1.7%	-11.5%	-0.5%	u	-16.6%	i
CCOC(=O)c1c(N)sc(C(=O)N2CCCCCC2)c1C	u	-13.5%	3.4%	x	-21.9%	x
Cc1sc2nc(-c3ccco3)oc(=O)c2c1C	u	-21.4%	3.1%	1.77e-07M*	-29.3%	1.43e-07M*
CC1OC(n2cc(F)c(=O)[nH]c2=O)C(O)C1O (configuration not stated)	x	x	-2.9%	x	4.6%	x
CCC(=O)Nc1c(C(=O)Nc2cccc(OC)c2)oc2ccccc12	14.9%	u	0.6%	i	42.6%	i
COC(=O)[C@@]1(Cc2ccc(F)cc2)[C@H]2c3cc(C(=O)N4CCCC4)n(CCN4CNCC4=O)c3C[C@H]2CN1C(=O)c1ccccc1	u	5.3%	-1.1%	x	-9.8%	x
O=C(O)C1=C/C(=C(/c2ccccc2)c2cc(C(=O)O)c(O)c3ccccc23)c2ccccc2C1=O	-7.4%[7.6 µM]	-9.9%[11.4 µM]	-4.4%[11.5 µM]	i	-24.5%[11.4 µM]	i
COc1cc(C2c3[nH]c4ccccc4c3CC3C(=O)N4C(Cc5c([nH]c6ccccc56)C4c4cc(OC)c(OC)c(OC)c4)C(=O)N32)cc(OC)c1OC (configuration not stated)	x	13.3%[11.4 µM]	-3.1%[11.5 µM]	x	-10.7%[11.4 µM]	x
CC(=O)c1cc2c(cc1NC(=O)CCCC(=O)O)OCO2	u	-12.8%	0.6%	1.92e-08M*	-24.8%	1.83e-08M*
SMILES	CRE-bla Fsk	HADH2 inh	AID923	A350 autofl	HSD17B inh	4MU fluor
O=C(O)c1ccccc1-c1ccccc1C(=O)Nc1ccc2c(c1)Cc1ccccc1-2	1.8%[7.6 µM]	-5.8%[11.4 µM]	-3.4%[11.5 µM]	i	4.2%[11.4 µM]	i
CCc1cccc(Nc2cc(C)nc3ncnn23)c1	26.0%	-8.6%	-2.4%	x	3.6%	x
CCOC(=O)C1=C(C)OC(N)=C(C#N)C1c1cc2c(cc1Br)OCO2 (configuration not stated)	5.0%	u	13.0%	u	-28.6%	i
Cc1c(C(N)=O)sc(N)c1C(=O)OC(C)C	23.7%	u	1.8%	x	-21.1%	x
COc1ccccc1C1C=C(c2ccccc2)Nc2nnnn21 (configuration not stated)	u	u	17.7%	x	-1.5%	x
Cc1ccc(C(C(=O)NC2CCCC2)N(Cc2cccnc2)C(=O)c2snc(C(N)=O)c2N)o1 (configuration not stated)	-7.0%	-11.3%	1.2%	3.57e-07M*	25.1µM*	2.35e-07M*
COCCNC(=O)c1noc2c1CCc1cc(OC)ccc1-2	u	9.9%	-1.5%	i	10µM*	i
CCOc1ccccc1C(=O)N(C)Cc1cc2cc(OC)ccc2[nH]c1=O	u	-26.0%	1.6%	3.8e-07M*	25.1µM*	2.86e-07M*
C[C@@H]1[C@H](O)[C@@H](C)/C=C/C=C/C=C/C=C/C=C/C=C/C=C/[C@H](O[C@@H]2O[C@H](C)[C@@H](O)[C@H](N)[C@@H]2O)C[C@@H]2O[C@](O)(C[C@@H](O)C[C@@H](O)[C@H](O)CC[C@@H](O)C[C@@H](O)CC(=O)O[C@H]1C)C[C@H](O)[C@H]2C(=O)O	-5.7%	u	8.2%	x	31.6µM*	x
COC(=O)[C@@]1(Cc2ccccc2)[C@H]2c3cc(C(=O)N4CCCC4)n(Cc4ccccn4)c3C[C@H]2CN1C(=O)c1ccccc1	u	-5.3%	0.8%	x	-7.3%	x
CC1CCCC(C(=O)O)N1C(=O)CCSC(=O)c1ccccc1 (configuration not stated)	-11.7%	-5.7%	3.7%	3.04e-08M*	-0.8%	2.48e-08M*
CS(=O)(=O)N1CCC2(CCN(C(c3ccccc3)c3ccccc3)CC2)CC1	-4.1%	11.9%	-1.6%	i	5.3%	i
CN(CC(=O)O)Cc1c[nH]c2ccccc12	-16.6%[7.6 µM]	-1.2%[11.4 µM]	-1.1%[11.5 µM]	i	8.7%[11.4 µM]	i
COc1ccc(OC)c(-c2nnc(SCC(=O)N3CCOCC3)o2)c1	21.6%	-4.6%	-0.6%	u	-13.3%	i
CC1Cc2ccccc2N1c1ncnc2c1nnn2Cc1ccccc1 (configuration not stated)	u	25.1µM*	0.5%	2.36e-07M*	u	3.73e-07M*
